Results published in the supplement of paper PMC10646978.
± gives the standard deviation.

Assays:
Settings in all cases: modulator concentration 10 µM
[1] = test system: RAW-Dual (murine macrophage reporter line); test: NF-kB reporter (SEAP) activity fold change vs agonist alone; higher = enhanced NF-kB activity
Procedure, shortened: (§1)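 Compound reached 10 μM final in each well by pin transfer, onto RAW-Dual murine macrophage reporter cells seeded at 50 000 per well in 384-well plates. After 1 hour at 37 °C, the cells were stimulated overnight with a PRR agonist. SEAP in the supernatant was read with QUANTI-Blue at 620 nm absorbance for NF-κB, and Lucia luciferase was read with QUANTI-Luc luminescence for IRF. Each signal was turned into fold change against the mean agonist-only control on the same plate, and two replicate plates were averaged with propagated errors.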

[2] = test system: RAW-Dual (murine macrophage reporter line); test: IRF reporter (Lucia luciferase) activity fold change vs agonist alone; higher = enhanced IRF activity
Procedure, shortened: as §1

[3] = test system: RAW-Dual (murine macrophage reporter line); test: viability score (confluency relative to resting cells, overnight) (fraction); higher = more viable, active = viable (0.7 or more)
Procedure, shortened: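 RAW-Dual macrophages in 384-well plates were treated overnight with compound at 10 μM final. IncuCyte imaging recorded confluency, and IncuCyte software built two confluency masks across every imaged well. The viability score expresses confluency relative to resting cells and was judged against a cutoff, which a compound met only if both masks exceeded 70% of resting cells.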

[4] = agonist: CpG ODN 1826 0.5 ug/mL

SMILES	NF-kB reporter [1, 4]	NF-kB reporter ([1]; agonist: LPS 0.1 ug/mL)	NF-kB reporter ([1]; agonist: MPLA […])	IRF reporter ([2]; agonist: 3'3'-cGAMP 10 ug/mL)	IRF reporter ([2]; agonist: LPS 0.1 ug/mL)	IRF reporter ([2]; agonist: MPLA […])	viability score [3]
N#CCCN(C1CCCCC1)S(=O)(=O)c1cccc2nsnc12	1.05 ± 0.083	0.826 ± 0.051	1.73 ± 0.58	0.867 ± 0.048	1.33 ± 0.077	1.28 ± 0.15	1.01 (active)
CNc1nc(Nc2ccc(C)c(C)c2)c2nccnc2n1	0.992 ± 0.063	1.03 ± 0.092	1.09 ± 0.09	0.992 ± 0.069	1.01 ± 0.19	1.22 ± 0.42	0.929 (active)
COc1ccc(C(=O)Nc2cccc([N+](=O)[O-])c2)cc1I	1.03 ± 0.083	1.01 ± 0.071	0.95 ± 0.081	0.801 ± 0.037	1.02 ± 0.13	1.04 ± 0.23	0.997 (active)
CN1CCc2c(sc3[nH]c(=S)n(CCc4ccccc4)c(=O)c23)C1	0.753 ± 0.063	0.814 ± 0.042	0.967 ± 0.11	0.778 ± 0.042	1.28 ± 0.083	1.39 ± 0.17	1.01 (active)
O=c1c(-c2ccc(O)cc2)coc2cc(O)cc(O)c12	1.54 ± 0.4	1.01 ± 0.26	1.2 ± 0.079	0.625 ± 0.02	0.76 ± 0.29	0.842 ± 0.1	0.945 (active)
Br.CCCc1cc(-c2nc(-c3ccc(C)cc3)cs2)ccn1	1.09 ± 0.18	1.24 ± 0.12	1.08 ± 0.15	1.04 ± 0.069	1.3 ± 0.22	1.65 ± 0.32	0.993 (active)
CS(=O)(=O)N(CC(=O)NC1CC1)c1cccc2ccccc12	1.04 ± 0.095	1.01 ± 0.12	0.901 ± 0.056	1 ± 0.039	1.59 ± 0.35	1.16 ± 0.17	1.01 (active)
Cc1c(C(=O)OC(C)C)sc(NC(=O)C(C)(C)C)c1C(=O)OC(C)C	0.823 ± 0.081	0.908 ± 0.044	1.09 ± 0.099	1 ± 0.06	1.56 ± 0.095	1.77 ± 0.16	0.985 (active)
COc1ccc(C=NNC(=O)CSc2nnc(-c3ccncc3)n2-c2ccccc2)cc1OC	1.05 ± 0.12	1 ± 0.1	0.962 ± 0.034	0.954 ± 0.05	1.04 ± 0.07	1.01 ± 0.12	0.998 (active)
CC1CC(=CC=CN(C)C)C(=O)C(=CC=CN(C)C)C1 (stereo not drawn)	1.04 ± 0.17	1 ± 0.085	0.917 ± 0.099	0.888 ± 0.043	1.22 ± 0.23	1.32 ± 0.28	1 (active)
O=C(Nc1nc(CC(=O)N2CCOCC2)cs1)c1ccccc1	1.02 ± 0.073	1.02 ± 0.09	0.941 ± 0.14	0.995 ± 0.053	1.24 ± 0.087	1.29 ± 0.1	1.01 (active)
N[C@@H](CC(=O)N1CCn2c(nnc2C(F)(F)F)C1)Cc1cc(F)c(F)cc1F	0.793 ± 0.19	0.989 ± 0.063	0.905 ± 0.058	0.908 ± 0.044	1.05 ± 0.12	1.1 ± 0.16	0.998 (active)
CN(C)C(=O)c1cc2cnc(Nc3ccc(N4CCNCC4)cn3)nc2n1C1CCCC1	0.832 ± 0.036	0.887 ± 0.11	0.941 ± 0.071	0.987 ± 0.046	1.35 ± 0.29	1.53 ± 0.49	0.711 (active)
CCCCc1c(CCC)c(=N)c2ccccc2n1C.I	0.992 ± 0.098	1.18 ± 0.091	1.56 ± 0.15	1.09 ± 0.048	1.67 ± 0.22	2.14 ± 0.32	1.01 (active)
Cl.Cl.NC1=NN(c2ccc(N)cc2)CC1	0.251 ± 0.043	1 ± 0.084	0.991 ± 0.13	0.763 ± 0.035	1.34 ± 0.28	1.22 ± 0.15	1 (active)
O=C(O)CCc1nc(-c2ccccc2)c(-c2ccccc2)o1	1.05 ± 0.079	0.998 ± 0.066	1.03 ± 0.023	0.931 ± 0.055	0.976 ± 0.12	1.03 ± 0.15	0.991 (active)
CCOC(=O)CC(C(=O)OCC)P(=O)(c1ccccc1)c1ccccc1 (stereo not drawn)	0.85 ± 0.048	0.943 ± 0.086	1.02 ± 0.14	0.993 ± 0.061	1.17 ± 0.095	1.15 ± 0.23	1.01 (active)
Nc1ccc(S(=O)(=O)NCCO)cc1	0.983 ± 0.07	1.06 ± 0.12	0.996 ± 0.068	0.973 ± 0.042	1.4 ± 0.12	1.07 ± 0.11	1 (active)
COC(=O)Nc1nc2cc(C(=O)c3cccs3)ccc2[nH]1 [Prestw-100]	2.4 ± 0.14	1.31 ± 0.094	1.98 ± 0.13	0.101 ± 0.0035	1.86 ± 0.18	2.05 ± 0.19	0.715 (active)
Clc1ccc(Cn2c(CN3CCCC3)nc3ccccc32)cc1 [Prestw-227]	0.369 ± 0.076	1.12 ± 0.1	1.06 ± 0.14	0.682 ± 0.038	1.07 ± 0.1	1.37 ± 0.18	0.787 (active)
CC(C(=O)O)c1ccc2c(c1)Cc1cccnc1O2 (stereo not drawn)	1.29 ± 0.17	1.41 ± 0.38	1.1 ± 0.1	0.966 ± 0.03	1.55 ± 0.28	1.15 ± 0.14	0.985 (active)
NC(=O)[C@@H](CCC(F)(F)F)N(Cc1ccc(-c2ncon2)cc1F)S(=O)(=O)c1ccc(Cl)cc1	0.744 ± 0.062	1.04 ± 0.049	1.31 ± 0.16	0.949 ± 0.051	1.43 ± 0.084	1.58 ± 0.13	0.997 (active)
C=CCn1c(-c2ccc(OC)cc2)cnc1SCC(=O)N1CCc2ccccc21	0.967 ± 0.12	1.06 ± 0.09	1.09 ± 0.18	0.927 ± 0.1	1.03 ± 0.062	0.962 ± 0.11	1 (active)
Cc1ccc2oc(-c3cccc(NC(=O)C(C)C)c3C)nc2c1	0.792 ± 0.062	0.908 ± 0.068	0.972 ± 0.094	0.848 ± 0.04	1.16 ± 0.068	1.33 ± 0.13	1.01 (active)
